Assay results published in PubChem BioAssay.
Several values for one entry are separate records, joined by “and”; a condition that tells them apart may be missing. Equal entries are not always repeated. Where a structure was tested more than once in an assay, its records may differ in their call. Activity calls are given as the source filed them. Unless noted, no stated cut-off is given here; in the data, active means inhibition above about 80%; inactive means the rest.

Experiments:
[1] = viability loss with induced miR-34 in A549 – imaging, A549 dox-inducible miR-34, nuclei and caspase counts, primary screen (AID 1347080;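 active means compounds whose cell count with miR-34 switched on is under 0.7 times the count with it off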); conditions: A549 miR-34 inducible, Hoechst nuclei count, 48 h
[2] = MELAS cybrid and Rieske KO viability enhancers – cell-based, MELAS cybrids, Rieske KO mouse fibroblasts, CellTiter-Glo, primary screen (AID 1508586;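 active means mean z-score across replicates of 1.96 or higher in either the MELAS or the Rieske mutant cell line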;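 further: z relative to plate mean and SD of compound and empty wells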); conditions: low glucose
[3] = growth inhibition, single agent or in combination, cell-based, chromothripsis tumors, cisplatin or BGB combos (AID 1671449); conditions: LFS_MB_P medulloblastoma cells;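 further: cells exposed for 96 hours; 0% = vehicle DMSO and 100% = killing by high DMSO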
[4] = growth inhibition, single agent and combos, cell-based, chromothripsis tumors, cisplatin or BGB combos (AID 1671450); conditions: HDN33 neuroblastoma cells, stronger effect = higher value;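 further: cells exposed to compound for four days; 0% = vehicle DMSO and 100% = cell killing by high DMSO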
[5] = growth inhibition, single agents and combos, ICB984, cell-based, cisplatin or BGB combos, synergistic combos for chromothripsis tumors (AID 1671451; call rule not given here;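 further: cells exposed for 96 hours before readout; 0% = vehicle DMSO and 100% = killing by high DMSO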); conditions: ICB984 medulloblastoma cells, drug combinations, stronger effect = higher value
[6] = growth inhibition, single agents and combos, LFS_MB_1R, cell-based, cisplatin or BGB combos, synergistic combos for chromothripsis tumors (AID 1671452); conditions: LFS_MB_1R medulloblastoma cells, stronger effect = higher value;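 further: cells exposed for 96 hours before readout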
[7] = growth inhibition, single agents and combos, HTB85, cell-based, BGB or cisplatin IC20 combos, synergistic combos for chromothripsis tumors (AID 1671453); conditions: HTB85 osteosarcoma cells, drug combinations, stronger effect = higher value;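 further: cells exposed for 96 hours before readout; 0% = vehicle DMSO and 100% = high DMSO killing control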
[8] = growth inhibition, single agents and combos, CRL2098, cell-based, BGB or cisplatin IC20 combos, synergistic combos for chromothripsis tumors (AID 1671454); conditions: CRL2098 osteosarcoma cells, drug combinations, stronger effect = higher value;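 further: cells exposed for 96 h before readout; 0% = vehicle DMSO and 100% = killing by high DMSO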
[9] = growth inhibition, single agents and combos, HD-MB03, cell-based, BGB or cisplatin IC20 combos, synergistic combos for chromothripsis tumors (AID 1671455; in the data active means inhibition above about 83%;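 further: 0% = vehicle DMSO and 100% = high DMSO as cytotoxic control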); conditions: HD-MB03 medulloblastoma cells, stronger effect = higher value
[10] = growth inhibition, single agents and combos, UWB1.289, cell-based, BGB or cisplatin combos, synergistic combos for chromothripsis tumors (AID 1671456); conditions: UWB1.289 ovarian carcinoma cells, stronger effect = higher value;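 further: cells exposed to compound for four days; 0% = vehicle DMSO and 100% = killing by high DMSO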
[11] = growth inhibition, single agents and combos, LFS_MB_2R, cell-based, cisplatin combos, synergistic combos for chromothripsis tumors (AID 1671457); conditions: LFS_MB_2R medulloblastoma cells, stronger effect = higher value;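 further: cells exposed to compound for four days before readout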
[12] = growth inhibition, MDA-MB-436, cell-based, BGB or cisplatin combos, synergistic combos for chromothripsis tumors (AID 1671458; call rule not given here;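 further: cells exposed for 96 hours; 0% = vehicle DMSO and 100% = killing by high DMSO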); conditions: MDA-MB-436 breast carcinoma growth inhibition, drug combinations, stronger effect = higher value
[13] = UWB1.289_BRCA1 ovarian cancer growth, cell-based, BGB or cisplatin combinations (AID 1671459); conditions: UWB1.289 BRCA1 ovarian carcinoma, drug combinations, stronger effect = higher value
[14] = drug combination toxicity in non-malignant astrocytes – cell-based, BGB or cisplatin IC20 combos, cytotoxicity control for chromothriptic childhood tumor combination screen (AID 1671460); conditions: Human astrocytes, viability inhibition, drug combinations, at 0.5 µM, stronger effect = higher value;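 further: cells exposed to compounds for 96 hours before viability readout; 0% = vehicle and 100% = killing control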
[15] = BT084 cell growth, single and combined drugs, ICGC_MB145, cisplatin and BGB IC40 combos (AID 1671461); conditions: BT084 medulloblastoma cells, drug combinations, stronger effect = higher value;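 further: cells exposed to drugs for 96 hours; 0% = vehicle DMSO and 100% = high DMSO full killing control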
[16] = RCMB18 cell growth, single agent and combined, cisplatin and BGB IC40 combos (AID 1671462); conditions: RCMB18 medulloblastoma cells, stronger effect = higher value;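 further: cells exposed to compound for four days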
[17] = CRL1545 cell growth, single agent and combined, cisplatin and BGB IC20 combos (AID 1671464); conditions: CRL1545 osteosarcoma cells, stronger effect = higher value;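 further: cells exposed to compound for 96 hours before readout; 0% = vehicle DMSO and 100% = high DMSO killing control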
[18] = measured here: combination with BGB IC40, at 0.05 µM
[19] = measured here: with BGB IC20 combination, at 0.5 µM
[20] = measured here: with cisplatin IC20 combination, at 0.5 µM
[21] = measured here: combination with cisplatin, at 0.5 µM
[22] = measured here: combination with cisplatin, at 5 µM

CC=C1NC(=O)C2CSSCCC=CC(CC(=O)NC(C(C)C)C(=O)N2)OC(=O)C(C(C)C)NC1=O (centres undefined)
fold change ([1]; stronger effect = lower value, cell number ratio, induced over uninduced): 0.776 (inactive)
fold change ([1]; measured here: relative caspase fold change +Dox/-Dox): 0.484
cell count ([1]; measured here: total cells with miR-34 induction, stronger effect = lower value): 596
cell count ([1]; measured here: total cells without miR-34 induction): 768
z-score ([2]; MELAS cybrid survival, CellTiter-Glo 48 h, stronger effect = higher value): 0.102 (inactive)
z-score ([2]; Rieske KO mouse fibroblast survival, CellTiter-Glo 72 h): -3.68
inhibition ([3]; at 0.5 µM, stronger effect = higher value): -10.7% (inactive) and 88% (active)
inhibition ([3]; measured here: combination with BGB IC20, at 0.005 µM): 24.5% and 60%
inhibition ([3]; measured here: combination with BGB IC40, at 0.005 µM): 2.54% and 37.2%
inhibition [3, 18]: 74.1% and 67.4%
inhibition ([3]; measured here: combination with cisplatin, at 0.5 µM, stronger effect = higher value): 10.9% and 123%
inhibition ([3]; measured here: combination with cisplatin, at 5 µM, stronger effect = higher value): 118% and 111%
inhibition ([4]; BGB combo, at 5 µM): 99.8% and 99.9%
inhibition ([4]; at 0.5 µM): 99.7% (active) and 99.8% (active)
inhibition ([4]; cisplatin combo, at 5 µM): 99.8% and 99.9%
inhibition [4, 19]: 99.7% and 99.8%
inhibition [4, 20]: 99.8% and 99.9%
inhibition ([4]; single agent, at 5 µM): 99.9%
inhibition ([5]; BGB IC20 combo, at 0.005 µM): 90.4% and 84.4%
inhibition ([5]; BGB IC40 combo, at 0.005 µM): 97.9% and 97.5%
inhibition ([5]; BGB IC40 combo, at 0.05 µM): 97% and 97.5%
inhibition ([5]; at 0.5 µM): -17.2% (inactive) and 63.7% (inactive)
inhibition ([5]; cisplatin combo, at 0.05 µM): 96.8% and 97.9%
inhibition ([5]; cisplatin combo, at 0.5 µM): -7.95% and 70.2%
inhibition ([5]; cisplatin combo, at 5 µM): 85.1% and 97.2%
inhibition ([5]; measured here: 5 uM single agent, at 5 µM): 81.2% and 80.4%
inhibition ([6]; at 0.5 µM): 95.1% (active) and 99.5% (active)
inhibition [6, 18]: 91.6% and 93.4%
inhibition [6, 21]: 100% and 110%
inhibition [6, 22]: 98.8% and 99.1%
inhibition ([7]; at 0.5 µM): 99.8% (active)
inhibition ([7]; measured here: with BGB IC20, at 0.5 µM): 99.8%
inhibition ([7]; measured here: with BGB IC20, at 5 µM): 99.9%
inhibition ([7]; measured here: with cisplatin IC20, at 0.5 µM): 99.9% and 99.8%
inhibition ([7]; measured here: with cisplatin IC20, at 5 µM): 99.9%
inhibition ([7]; single agent, at 5 µM): 99.9%
inhibition ([8]; at 0.5 µM): 94.7% (active) and 97.3% (active)
inhibition ([8]; measured here: combination with BGB at IC20, at 0.5 µM): 91% and 95.3%
inhibition ([8]; measured here: combination with cisplatin at IC20, at 0.5 µM): 96.7% and 99.1%
inhibition ([9]; at 0.5 µM): 99.8% (active) and 99.9% (active)
inhibition ([9]; measured here: combo with BGB at IC20, at 0.5 µM): 99.8%
inhibition ([9]; measured here: combo with cisplatin at IC20, at 0.5 µM): 99.8% and 100%
inhibition ([10]; at 0.5 µM): 97.4% (active) and 98.3% (active)
inhibition ([10]; measured here: inhibition with BGB combination, at 0.05 µM): 65.5% and 83.9%
inhibition ([10]; measured here: inhibition with cisplatin combination, at 0.05 µM): 79.2% and 89.7%
inhibition ([11]; at 0.5 µM): 88.5% (active) and 90.2% (active)
inhibition [11, 21]: 99.4% and 104%
inhibition [11, 22]: 102% and 106%
inhibition ([12]; at 0.5 µM): 71.3% (inactive) and 68.4% (inactive)
inhibition ([12]; measured here: BGB combination, at 0.5 µM): 57.2% and 55.5%
inhibition ([12]; measured here: BGB combination, at 5 µM): 70.4% and 77.6%
inhibition ([12]; measured here: cisplatin combination, at 0.5 µM): 73.2% and 67.4%
inhibition ([12]; measured here: cisplatin combination, at 5 µM): 84.8% and 85.1%
inhibition ([13]; BGB combination, concentration series, at 5 µM): 118% and 126%
inhibition ([13]; at 0.5 µM): 106% (active) and 109% (active)
inhibition ([13]; cisplatin combination, concentration series, at 5 µM): 131% and 130%
inhibition [14]: 102% (active) and 101% (active)
inhibition ([14]; measured here: combo with BGB IC20): 105% and 103%
inhibition ([14]; measured here: combo with cisplatin IC20): 101%
inhibition ([15]; at 0.5 µM): 93.8% (active) and 102% (active)
inhibition ([15]; cisplatin combination, at 0.5 µM): 102% and 101%
inhibition ([15]; cisplatin combination, at 5 µM): 106%
inhibition ([15]; measured here: BGB IC40 combination 0.05 uM, at 0.05 µM): 99.6% and 96.6%
inhibition ([15]; single agent, at 5 µM): 106% and 108%
inhibition ([16]; at 0.5 µM): 90.4% (active) and 89.4% (active)
inhibition ([16]; cisplatin combo, at 5 µM): 96% and 97.2%
inhibition ([16]; measured here: BGB IC40 combination, at 0.05 µM): 78.9% and 79.8%
inhibition [16, 21]: 92.6% and 90.7%
inhibition ([16]; single agent, at 5 µM): 96.6% and 90.8%
inhibition ([17]; at 0.5 µM): 96% (active) and 96.3% (active)
inhibition [17, 19]: 97% and 96.3%
inhibition [17, 20]: 95.4% and 96.2%
inhibition ([17]; single agent, at 0.05 µM): 89.7% and 93.3%
inhibition ([17]; single agent, at 5 µM): 97.8% and 96.3%
